Out of some 39,000 compounds screened, about 3,300 (8.5%) were called active. Many of the other results were omitted from the sample, so actives are more common in it than they were.

Our source for the cytotoxicity call values is the antibiotic and cytotoxicity screens of Wong et al. (2023).

This assay has as its system HepG2. Description: cytotoxicity call (relative viability < 0.9). The note with it: 10 µM.
For the compound `C[C@@H]1CCCCO[C@H](CN(C)Cc2ccc(C(F)(F)F)cc2)[C@H](C)CN([C@H](C)CO)C(=O)c2cc(NC(=O)CCCN(C)C)ccc2O1`, the cytotoxicity call is “inactive”.
Take `Cc1ccc(S(=O)(=O)Nc2ccc3c(c2)C(=O)N([C@H](C)CO)C[C@H](C)[C@@H](CN(C)Cc2ccc(C(F)(F)F)cc2)O3)cc1`: the cytotoxicity call was “inactive”.
The result for `c1ccc2c(CSc3nc4ccccc4o3)cccc2c1` reads “inactive”; that for `CC(C)NCC(O)c1ccc(O)c(O)c1.Cl` (stereo not given), “active”; that for `C[C@@H]1CN([C@@H](C)CO)C(=O)c2cc(NC(=O)C3CCCCC3)ccc2O[C@H]1CN(C)Cc1ccc(Cl)c(Cl)c1`, “inactive”.
`C[C@@H]1CCCCO[C@H](CN(C)CC2CC2)[C@H](C)CN([C@@H](C)CO)C(=O)c2cc(NC(=O)Cc3ccccc3)ccc2O1`: the cytotoxicity call is “inactive”.
Next, `CNC[C@@H]1Oc2ccc(NC(=O)Cn3cnnn3)cc2CC(=O)N([C@@H](C)CO)C[C@@H]1C`: “inactive”.
The result for `O=c1cccn[nH]1` reads “inactive”; that for `CN(C)Cc1cn(CC[C@H]2CC[C@@H](NC(=O)Cc3cccnc3)[C@@H](CO)O2)nn1`, “inactive”.
In the case of `O=C(Cc1ccc2c(c1)OCO2)N[C@@H]1CCNC[C@H]1O`, the cytotoxicity call was “inactive”.
Next, `O=C(C[C@@H]1CC[C@H]2[C@@H](COC[C@@H](O)CN2S(=O)(=O)c2ccc(F)cc2)O1)N[C@@H]1CCN(Cc2ccccc2)C1`: “inactive”; `CC(C)CCC(=O)N1C[C@@H]2c3nc(N4CCOCC4)ncc3CS(=O)(=O)[C@H]2C1`: “inactive”; `C[C@H]1CCCCO[C@@H](CN(C)C(=O)Nc2ccc(C(F)(F)F)cc2)[C@@H](C)CN([C@@H](C)CO)C(=O)c2cc(NC(=O)Nc3ccc(C(F)(F)F)cc3)ccc2O1`: “inactive”.
For the compound `Cc1ccc(S(=O)(=O)N(C)C[C@@H]2Oc3cc(C#Cc4ccccc4)ccc3S(=O)(=O)N([C@@H](C)CO)C[C@H]2C)cc1`, the cytotoxicity call is “inactive”.
Next, `CC(O)C(=O)[O-].[NH4+]` (stereo not given): “inactive”; `CCOc1ccc(Cc2nccc3cc(OCC)c(OCC)cc23)cc1OCC.Cl`: “active”; `CC[C@@H](C)NCCCCOc1ccc(Cl)cc1C(C)(C)C`: “active”.
For `C[C@H](CO)N1C[C@H](C)[C@@H](CN(C)Cc2ccc(C(F)(F)F)cc2)OCCCC[C@H](C)Oc2ccc(NC(=O)NC3CCCCC3)cc2C1=O`, the cytotoxicity call was “active”.
The result for `C[C@@H]1CN([C@H](C)CO)C(=O)c2cc(NC(=O)Nc3ccc(F)cc3)ccc2O[C@@H](C)CCCCO[C@H]1CN(C)C(=O)Nc1ccc(C(F)(F)F)cc1` reads “active”; that for `COc1ccc(NC(=O)N(C)C[C@@H]2OCCCC[C@@H](C)Oc3ccc(NC(=O)Nc4ccc(C(F)(F)F)cc4)cc3C(=O)N([C@H](C)CO)C[C@@H]2C)cc1`, “inactive”.
Consider `C[C@@H]1CN([C@H](C)CO)C(=O)c2cccc(NC(=O)Nc3cccc4ccccc34)c2O[C@@H]1CN(C)S(=O)(=O)c1ccc(Cl)cc1`, for which the cytotoxicity call is “inactive”.
Next, `Cc1ccc(C)c(S(=O)(=O)N2[C@@H]3CC[C@@H](C3)[C@H]2c2nc3cccc(OCc4ccc(F)cc4)c3[nH]2)c1`: “inactive”.
Consider `COc1ccc(S(=O)(=O)N(C)C[C@H]2Oc3cc(-c4ccccc4OC)ccc3S(=O)(=O)N([C@H](C)CO)C[C@@H]2C)cc1`, for which the cytotoxicity call is “inactive”.
Next, `C[C@@H]1CN([C@@H](C)CO)C(=O)c2cc(NS(=O)(=O)c3ccccc3)ccc2O[C@@H]1CN(C)C(=O)Nc1cccc2ccccc12`: “inactive”; `C[C@@H]1CN([C@@H](C)CO)C(=O)CCCn2cc(nn2)CO[C@@H]1CN(C)C(=O)Nc1cccc2ccccc12`: “inactive”.
Turning to `C[C@@H]1CCCCO[C@@H](CN(C)S(=O)(=O)c2ccc(Cl)cc2)[C@@H](C)CN([C@@H](C)CO)C(=O)c2cc(NC(=O)C3CCCCC3)ccc2O1`, the cytotoxicity call is “inactive”.
Next, `Cc1ccc(S(=O)(=O)Nc2ccc3c(c2)C(=O)N([C@@H](C)CO)C[C@@H](C)[C@H](CN(C)S(=O)(=O)c2cn(C)cn2)O3)cc1`: “inactive”; `C[C@@H]1CN([C@H](C)CO)C(=O)c2ccccc2-c2ccccc2CO[C@H]1CN(C)C(=O)Nc1ccccc1C(F)(F)F`: “inactive”.
Next, `C[C@H](CO)N1C[C@H](C)[C@H](CN(C)C(=O)C2CCC2)Oc2cc(C#Cc3ccncc3)ccc2S1(=O)=O`: “active”.
Take `CCn1c(Cl)nc2c1c(=O)n(C)c(=O)n2C`: the cytotoxicity call is “inactive”.
Next, `COc1ccc(NC(=O)Nc2ccc3c(c2)C(=O)N([C@@H](C)CO)C[C@@H](C)[C@@H](CN(C)C(=O)Nc2cccc4ccccc24)OCCCC[C@H](C)O3)cc1`: “inactive”.
Next, `CO[C@@H]1CN(C)C(=O)c2ccc(NC(=O)Nc3ccccc3F)cc2OC[C@@H](C)N(Cc2ccccc2F)C[C@H]1C`: “inactive”.
Turning to `Cc1ccc(S(=O)(=O)Nc2ccc3c(c2)C(=O)N([C@H](C)CO)C[C@H](C)[C@@H](CN(C)S(=O)(=O)c2ccc(C)cc2)OCCCC[C@@H](C)O3)cc1`, the cytotoxicity call was “inactive”.
The result for `C[C@@H]1CN([C@@H](C)CO)C(=O)Cc2cc(NC(=O)Nc3ccccc3)ccc2O[C@@H]1CN(C)C(=O)Nc1ccc(C(F)(F)F)cc1` reads “inactive”.
The result for `CCC(=O)N(C)C[C@@H]1Oc2ncc(C#C[C@@H](C)O)cc2C(=O)N([C@H](C)CO)C[C@@H]1C` reads “inactive”.
The result for `C[C@H]1CN([C@@H](C)CO)C(=O)c2c(c3ccccc3n2C)-c2ccccc2CO[C@@H]1CN(C)C(=O)Nc1ccccc1C(F)(F)F` reads “inactive”; that for `C[C@@H]1CCCCO[C@H](CN(C)S(=O)(=O)c2ccc(Cl)cc2)[C@@H](C)CN([C@@H](C)CO)C(=O)c2cc(NC(=O)NC3CCCCC3)ccc2O1`, “inactive”.
In the case of `C[C@H]1CN([C@@H](C)CO)C(=O)c2cc(NC(=O)CCCN(C)C)ccc2O[C@@H]1CN(C)Cc1ccccc1`, the cytotoxicity call is “inactive”.
For the compound `CCc1nc2ccc(C(=O)Nc3ccc4c(c3)OCC(=O)N4)cn2c1N(CC)Cc1cccc(Br)c1`, the cytotoxicity call is “inactive”.
